Measurements: PubChem BioAssay (NCI)
This is part of a sample that, as a whole, favours compounds with a hit. Of some 83,000 tested, about 20% had one in any assay.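 The test compound was applied at a single concentration to cells in 96-well plates for 48 hours, and percent growth was recorded.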 Calls of active or inactive are those of the source. How the source made its calls: active means growth percent below 10; inactive means the rest.

The molecules below were run on NCI-H522 lung (assay: NCI-60 one-dose screen, 48 h (100 = growth as untreated, 0 = no growth, -100 = all killed)). Conditions: 10 µM unless noted.
With `C=C1CCC2C3(C)COC(c4cc(F)cc(F)c4)OC3CCC2(C)C1CC(O)C1=CCOC1=O` (stereo not drawn) the growth was 11.9% (inactive).
In the case of `CC(=O)Nc1ccc(C(=O)NC(=S)Nc2ccc(S(N)(=O)=O)cc2)cc1`, the growth is reported as 73.7% (inactive).
In the case of `COc1cc(C2CC(c3cc(OC)c(OC)c(OC)c3)=Nc3c(N)nc(N)nc3N2)ccc1Oc1nc(NCCO)nc(N2CCOCC2)n1` (stereo not drawn), the growth is reported as 87.2% (inactive).
With `CC1=C(C(=O)c2ccccc2)C(c2cccc(Cl)c2Cl)n2c(nc3ccccc32)N1` (stereo not drawn) the growth was 49.9% (inactive).
In the case of `CN1CCc2c(sc3ncnc(N/N=C/c4ccc(Cl)cc4Cl)c23)C1`, the growth is reported as -34.3% (active).
For `O=C(COc1ccc(NC(=O)Nc2ccc(Cl)c(Cl)c2)cc1)N=Nc1c(O)[nH]c2ccc(Br)cc12`, the growth was -64.7% (active).
`Cn1cc(NC(=O)c2cc(NC(=O)c3ccc(C#Cc4ccccc4)cc3)cn2C)cc1C(=O)NCCCN1CCOCC1` was tested, and the growth was -52.2% (active).
With `COCOc1cc2oc(C(=O)N[C@@H](Cc3ccccc3)C(O)C(=O)NCc3ccccc3)c(C)c(=O)c2cc1OCOC` (stereo partly drawn) the growth was 86.9% (inactive).
`Cc1ccc(C(=O)CSc2nc3ccc(C)cc3c(=O)n2-c2ccc(F)cc2)cc1` was tested, and the growth was 63.8% (inactive).
For `CC(C)c1ccc2c(N)c(C(=O)Nc3ccc(C(F)(F)F)cn3)sc2n1`, the growth was 63.2% (inactive).
With `CN(C)CCn1c2ccccc2c2nc3ccc([N+](=O)[O-])cc3nc21` the growth was -25.2% (active).
In the case of `COc1cc2c(c(OC)c1OC)C(=O)CC(c1cccc(NC(=O)c3cc(NC(=O)[C@H](CO)NC(=O)OC(C)(C)C)ccc3Cl)c1)O2` (stereo partly drawn), the growth is reported as 27.6% (inactive).
With `Cc1cccc(NC(=O)[C@]23CCC(C)(C)CC2C2=CCC4[C@@]5(C)C[C@@H](O)[C@H](O)[C@@](C)(CO)C5CC[C@@]4(C)[C@]2(C)CC3)c1` (stereo partly drawn) the growth was 10.8% (inactive).
For `CC(=O)Nc1ccc(-n2cnc3ccc(-c4ccc(O)cc4)cc32)cc1`, the growth was 54% (inactive).
In the case of `NC(=S)Nc1cccc(NC(N)=S)c1`, the growth is reported as 97.2% (inactive).
In the case of `O=C(/C=C/c1ccc(O)c(O)c1)NC1CCOC1O` (stereo not drawn), the growth is reported as 75.6% (inactive).
In the case of `CCN1C(=O)/C(=N\N=C(/C)c2ccc3c(c2)Nc2ccccc2S3)c2cc(Cl)ccc21`, the growth is reported as 54% (inactive).
In the case of `S=C(NCCc1ccccc1)Nc1ccc(OCc2nc3ccccc3[nH]2)cc1`, the growth is reported as 101% (inactive).
With `COc1ccc(-c2nc(SC(C)C)nc(NCCc3c[nH]c4ccccc34)c2C#N)cc1` the growth was 35.8% (inactive).
With `S=C(Nc1ccccc1)Nc1ccc(OCc2nc3ccccc3[nH]2)cc1` the growth was 2.87% (active).
With `CC1(C)CC[C@]2(C(=O)Nc3ccc(Br)cc3)CC[C@]3(C)C(=CCC4[C@@]5(C)C[C@@H](O)[C@H](O)[C@@](C)(CO)C5CC[C@]43C)C2C1` (stereo partly drawn) the growth was -31.3% (active).
With `CC12CC[C@@H]3[C@]4(C)COC(c5c(F)cccc5F)O[C@@H]4CC[C@@]3(C)[C@@H]1CC(C1=CCOC1=O)O2` (stereo partly drawn) the growth was 55.4% (inactive).
In the case of `Cc1ccc(Cc2cnc(NC(=O)c3ccc(/C=C4\SC(=S)N(C)C4=O)cc3)s2)cc1`, the growth is reported as -22.8% (active).
`CC(=O)Nc1ccc(-n2cnc3cc(-c4ccc(O)cc4)ccc32)cc1C(F)(F)F` was tested, and the growth was -33.8% (active).
For `Cn1cc(NC(=O)c2cc(NC(=O)c3ccc(/C=C/c4ccccc4)cc3)cn2C)cc1C(=O)NCCCN1CCOCC1`, the growth was 17.6% (inactive).
`CN(C)CCCNC(=O)c1cc(NC(=O)c2cc(NC(=O)c3ccc(/C=C/c4ccccc4)cc3)cn2C)cn1C` was tested, and the growth was -16.4% (active).
For `CC(=O)OC[C@@]1(C)C2CC[C@]3(C)C(CC=C4C5CC(C)(C)CC[C@]5(C(=O)Nc5ccc(Br)cc5)CC[C@]43C)[C@@]2(C)C[C@@H](OC(C)=O)[C@@H]1OC(C)=O` (stereo partly drawn), the growth was 45.6% (inactive).
For `COc1ccc(NC(=O)Cn2c(O)c(N=Nc3ccc(S(N)(=O)=O)cc3)c3ccccc32)cc1`, the growth was 66.6% (inactive).
In the case of `S=C(Nc1ccc(OCc2nc3ccccc3[nH]2)cc1)NC1CCCCC1`, the growth is reported as 51.7% (inactive).
`Cc1ccc(NC(=O)[C@]23CCC(C)(C)CC2C2=CCC4[C@@]5(C)C[C@@H](O)[C@H](O)[C@@](C)(CO)C5CC[C@@]4(C)[C@]2(C)CC3)cc1` (stereo partly drawn) was tested, and the growth was 12.3% (inactive).
With `O=S(=O)(Nc1cccc(-n2cnc3cc(-c4ccc(O)cc4)ccc32)c1)C1CC1` the growth was 14.4% (inactive).
In the case of `Cn1cc(-c2nnc(N)nc2-c2c[nH]c3ccccc23)c2cccnc21`, the growth is reported as 21.4% (inactive).
In the case of `CN(C)c1ccnc(CNCCSC2(c3ccc(C(F)(F)F)cc3)c3ccccc3CCc3ccccc32)c1`, the growth is reported as -82.6% (active).
With `CC1=C(C(=O)OC(C)C)C(c2cccc(O)c2)NC(=S)N1` (stereo not drawn) the growth was 91.8% (inactive).
`N/N=C(\N)c1c(N)nc(=S)[nH]c1-c1ccc(Cl)cc1Cl` was tested, and the growth was 95.3% (inactive).
For `COc1ccc2[nH]cc(-c3nnc(N)nc3-c3c[nH]c4ncc(Br)cc34)c2c1`, the growth was 84.2% (inactive).
In the case of `COc1cc(C2CC(c3cc(OC)c(OC)c(OC)c3)=NN2c2ccccc2)ccc1OCc1ccc(C)cc1` (stereo not drawn), the growth is reported as 82.3% (inactive).
In the case of `O=C(N/N=C/c1ccc(-c2ccc(O)cc2)o1)c1[nH]c2ccc(Br)cc2c1-c1ccccc1`, the growth is reported as -45.9% (active).
